{"source": "ChEMBL document CHEMBL1157539", "about": "“Thousands of chemical starting points for antimalarial lead identification” (Nature, 2010)", "format_in_all_cases": "functional", "key": {"Plasmodium falciparum [1]": {"test_system": "Plasmodium falciparum", "assay": "GSK_TCMDC: Inhibition of Plasmodium falciparum 3D7 in whole red blood cells, using parasite LDH activity as an index of growth. Test compounds present at 2uM"}, "Plasmodium falciparum [2]": {"test_system": "Plasmodium falciparum", "assay": "GSK_TCMDC: Inhibition of Plasmodium falciparum Dd2 in whole red blood cells, using parasite LDH activity as an index of growth. Test compounds present at 2uM"}, "HepG2": {"test_system": "HepG2", "assay": "GSK_TCMDC: Percent inhibition of human HepG2 cell line. Test compounds present at 10uM."}}, "data": [{"compound": "Cl.O=C(NC1CCC(CCN2Cc3ccc(Br)cc3C2)CC1)c1cccc(-c2cccnc2)c1", "note": "(centres undefined)", "values": [{"measurement": "Inhibition", "setting": "Plasmodium falciparum [1]", "result": 99, "unit": "%"}, {"measurement": "Inhibition", "setting": "Plasmodium falciparum [2]", "result": 73, "unit": "%"}, {"measurement": "Inhibition", "setting": "HepG2", "result": 14, "unit": "%"}]}, {"compound": "CCCOc1cc(NC(=O)Nc2ccnc3ccccc23)cc(OCCC)c1.Cl", "values": [{"measurement": "Inhibition", "setting": "Plasmodium falciparum [1]", "result": 100, "unit": "%"}, {"measurement": "Inhibition", "setting": "Plasmodium falciparum [2]", "result": 98, "unit": "%"}, {"measurement": "Inhibition", "setting": "HepG2", "result": 6, "unit": "%"}]}, {"compound": "Cn1cncc1C(=O)Nc1cccc(-c2ccc(-c3nc4cc(F)ccc4[nH]3)s2)c1", "values": [{"measurement": "Inhibition", "setting": "Plasmodium falciparum [1]", "result": 99, "unit": "%"}, {"measurement": "Inhibition", "setting": "Plasmodium falciparum [2]", "result": 27, "unit": "%"}, {"measurement": "Inhibition", "setting": "HepG2", "result": 0, "unit": "%"}]}, {"compound": "N#Cc1ccc(N2CCN(Cc3cccc(-c4cccc(-c5nc6cc(F)ccc6[nH]5)c4)c3)CC2)nc1.O=C(O)C(F)(F)F", "values": [{"measurement": "Inhibition", "setting": "Plasmodium falciparum [1]", "result": 90, "unit": "%"}, {"measurement": "Inhibition", "setting": "Plasmodium falciparum [2]", "result": 52, "unit": "%"}, {"measurement": "Inhibition", "setting": "HepG2", "result": 26, "unit": "%"}]}, {"compound": "Cc1cc(C2CCN(CCCCNC(=O)c3ccc(-c4ccc(C(F)(F)F)cc4)cc3)CC2)c(C)cc1OCC#N", "values": [{"measurement": "Inhibition", "setting": "Plasmodium falciparum [1]", "result": 100, "unit": "%"}, {"measurement": "Inhibition", "setting": "Plasmodium falciparum [2]", "result": 58, "unit": "%"}, {"measurement": "Inhibition", "setting": "HepG2", "result": 40, "unit": "%"}]}, {"compound": "O=C(NCc1cccc(CN2CCOCC2)c1)c1cc(Br)cc(N2CCN(c3ccncc3)CC2)c1.O=C(O)C(F)(F)F", "values": [{"measurement": "Inhibition", "setting": "Plasmodium falciparum [1]", "result": 99, "unit": "%"}, {"measurement": "Inhibition", "setting": "Plasmodium falciparum [2]", "result": 29, "unit": "%"}, {"measurement": "Inhibition", "setting": "HepG2", "result": 25, "unit": "%"}]}, {"compound": "COc1cccc2c(NCCNc3ccnc4c(OC)cccc34)ccnc12.Cl", "values": [{"measurement": "Inhibition", "setting": "Plasmodium falciparum [1]", "result": 93, "unit": "%"}, {"measurement": "Inhibition", "setting": "Plasmodium falciparum [2]", "result": 86, "unit": "%"}, {"measurement": "Inhibition", "setting": "HepG2", "result": 11, "unit": "%"}]}, {"compound": "Cc1noc(C)c1-c1cccc(CNCc2cccc(-c3cccc(-c4nc5cc(C(F)(F)F)ccc5[nH]4)c3)c2)c1.O=C(O)C(F)(F)F", "values": [{"measurement": "Inhibition", "setting": "Plasmodium falciparum [1]", "result": 100, "unit": "%"}, {"measurement": "Inhibition", "setting": "Plasmodium falciparum [2]", "result": 95, "unit": "%"}, {"measurement": "Inhibition", "setting": "HepG2", "result": 18, "unit": "%"}]}, {"compound": "COc1ccc2nc3cc(Cl)ccc3c(NCCN(C)C)c2c1", "values": [{"measurement": "Inhibition", "setting": "Plasmodium falciparum [1]", "result": 100, "unit": "%"}, {"measurement": "Inhibition", "setting": "Plasmodium falciparum [2]", "result": 100, "unit": "%"}, {"measurement": "Inhibition", "setting": "HepG2", "result": 4, "unit": "%"}]}, {"compound": "Cl.Nc1c2c(nc3ccc(NC(=O)CCCCCCc4ccccc4)cc13)CCCC2", "values": [{"measurement": "Inhibition", "setting": "Plasmodium falciparum [1]", "result": 100, "unit": "%"}, {"measurement": "Inhibition", "setting": "Plasmodium falciparum [2]", "result": 90, "unit": "%"}, {"measurement": "Inhibition", "setting": "HepG2", "result": 100, "unit": "%"}]}, {"compound": "Cc1cc2ncn(-c3ccnc(N4CCN(CCCN5CCCC5)CC4)n3)c2cc1C.O=C(O)C(F)(F)F", "values": [{"measurement": "Inhibition", "setting": "Plasmodium falciparum [1]", "result": 100, "unit": "%"}, {"measurement": "Inhibition", "setting": "Plasmodium falciparum [2]", "result": 49, "unit": "%"}, {"measurement": "Inhibition", "setting": "HepG2", "result": 24, "unit": "%"}]}, {"compound": "CCOC(=O)N[C@@H]1CN[C@@H](C#Cc2cc3c(Nc4ccc(OCc5cccc(F)c5)c(Cl)c4)ncnc3s2)C1", "values": [{"measurement": "Inhibition", "setting": "Plasmodium falciparum [1]", "result": 86, "unit": "%"}, {"measurement": "Inhibition", "setting": "Plasmodium falciparum [2]", "result": 13, "unit": "%"}, {"measurement": "Inhibition", "setting": "HepG2", "result": 8, "unit": "%"}]}, {"compound": "Br.C=CCNC(CCCCC)c1ccc(OCCOc2ccc(C(CCCCC)NCC=C)cc2)cc1", "note": "(centres undefined)", "values": [{"measurement": "Inhibition", "setting": "Plasmodium falciparum [1]", "result": 88, "unit": "%"}, {"measurement": "Inhibition", "setting": "Plasmodium falciparum [2]", "result": 48, "unit": "%"}, {"measurement": "Inhibition", "setting": "HepG2", "result": 100, "unit": "%"}]}, {"compound": "CN1CCCN(c2ccnc3cc4c(cc23)N(C(=O)c2ccccc2Cl)CC4)CC1.Cl", "values": [{"measurement": "Inhibition", "setting": "Plasmodium falciparum [1]", "result": 88, "unit": "%"}, {"measurement": "Inhibition", "setting": "Plasmodium falciparum [2]", "result": 30, "unit": "%"}, {"measurement": "Inhibition", "setting": "HepG2", "result": 4, "unit": "%"}]}, {"compound": "Cl.OC(CN1CCN(c2cccc(Cl)c2)CC1)C(c1ccccc1)c1ccccc1", "note": "(centres undefined)", "values": [{"measurement": "Inhibition", "setting": "Plasmodium falciparum [1]", "result": 85, "unit": "%"}, {"measurement": "Inhibition", "setting": "Plasmodium falciparum [2]", "result": 4, "unit": "%"}, {"measurement": "Inhibition", "setting": "HepG2", "result": 0, "unit": "%"}]}, {"compound": "Cc1cccc(NC(=O)c2ccc(C(=O)NC3CCN(CC4CCCCC4)C3)cc2)c1.O=C(O)C(F)(F)F", "note": "(centres undefined)", "values": [{"measurement": "Inhibition", "setting": "Plasmodium falciparum [1]", "result": 88, "unit": "%"}, {"measurement": "Inhibition", "setting": "Plasmodium falciparum [2]", "result": 3, "unit": "%"}, {"measurement": "Inhibition", "setting": "HepG2", "result": 17, "unit": "%"}]}, {"compound": "CCCC(C(CC1CCC(C)CC1)C(=O)NC(CCCNc1ncccn1)C(=O)Nc1nccs1)N(O)C=O", "note": "(centres undefined)", "values": [{"measurement": "Inhibition", "setting": "Plasmodium falciparum [1]", "result": 98, "unit": "%"}, {"measurement": "Inhibition", "setting": "Plasmodium falciparum [2]", "result": 98, "unit": "%"}, {"measurement": "Inhibition", "setting": "HepG2", "result": 10, "unit": "%"}]}, {"compound": "Cc1cc(=O)oc2c1ccc1oc(C(O)c3ccc(Cl)cc3)c(C)c12", "note": "(centres undefined)", "values": [{"measurement": "Inhibition", "setting": "Plasmodium falciparum [1]", "result": 95, "unit": "%"}, {"measurement": "Inhibition", "setting": "Plasmodium falciparum [2]", "result": 96, "unit": "%"}, {"measurement": "Inhibition", "setting": "HepG2", "result": 0, "unit": "%"}]}, {"compound": "CCCCCc1cnc2nc(N)nc(N)c2c1C.Cl", "values": [{"measurement": "Inhibition", "setting": "Plasmodium falciparum [1]", "result": 96, "unit": "%"}, {"measurement": "Inhibition", "setting": "Plasmodium falciparum [2]", "result": 23, "unit": "%"}, {"measurement": "Inhibition", "setting": "HepG2", "result": 64, "unit": "%"}]}, {"compound": "CCC(C)OC(=O)C1=C(C)NC2=C(C(=O)CC(c3ccc(OC)c(OC)c3)C2)C1c1cccc(O)c1", "note": "(centres undefined)", "values": [{"measurement": "Inhibition", "setting": "Plasmodium falciparum [1]", "result": 100, "unit": "%"}, {"measurement": "Inhibition", "setting": "Plasmodium falciparum [2]", "result": 98, "unit": "%"}, {"measurement": "Inhibition", "setting": "HepG2", "result": 0, "unit": "%"}]}, {"compound": "O=C(Nc1cccc(CCNCc2ccccc2)c1)Nc1cccc2ccccc12.O=C(O)C(F)(F)F", "values": [{"measurement": "Inhibition", "setting": "Plasmodium falciparum [1]", "result": 100, "unit": "%"}, {"measurement": "Inhibition", "setting": "Plasmodium falciparum [2]", "result": 8, "unit": "%"}, {"measurement": "Inhibition", "setting": "HepG2", "result": 13, "unit": "%"}]}, {"compound": "COc1ccccc1Cc1c(C)nc2nc(N)nc(N)c2c1C.Cl", "values": [{"measurement": "Inhibition", "setting": "Plasmodium falciparum [1]", "result": 96, "unit": "%"}, {"measurement": "Inhibition", "setting": "Plasmodium falciparum [2]", "result": 2, "unit": "%"}, {"measurement": "Inhibition", "setting": "HepG2", "result": 69, "unit": "%"}]}, {"compound": "COc1ccc(CCN2CCC(CN(C)Cc3cnn(-c4ccccc4)c3)CC2)cc1", "values": [{"measurement": "Inhibition", "setting": "Plasmodium falciparum [1]", "result": 90, "unit": "%"}, {"measurement": "Inhibition", "setting": "Plasmodium falciparum [2]", "result": 5, "unit": "%"}, {"measurement": "Inhibition", "setting": "HepG2", "result": 25, "unit": "%"}]}]}
